# Source: the supplement of paper PMC12350171
# Where a name gives a salt, the structure may show the parent alone. Values without a mark were called inactive.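 How the source made its calls: active = AUC significantly below DMSO controls by Student t-fit with adjusted P under 0.01; inactive = not significantly reduced.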
# Test system: Haemophilus parainfluenzae
# Test: growth AUC normalised to DMSO control (fraction of control); higher = less growth inhibition, active = hit call of the paper
# Details: 20 µM
# Procedure, shortened: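 Hemin and NAD were added to the medium for Haemophilus parainfluenzae. All pathogens, after two anaerobic passages, were inoculated at a starting OD578 of 0.01 into pre-reduced mGAM plates with 20 μM compound and 1% DMSO under breathable seals, and OD578 was read hourly for 24 h in three biological replicates. AUC of each growth curve was obtained with the trapezoidal rule up to the exponential-to-stationary transition and normalised to DMSO controls from the same plate.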
row,SMILES,growth AUC normalised to DMSO control
1,Cc1cccc(Nc2ccncc2S(=O)(=O)NC(=O)NC(C)C)c1 [Torsemide],0.978
2,COc1cc(Cc2cnc(N)nc2N)cc(OC)c1OC [Trimethoprim],0.0255 (active)
3,CC(C)COCC(CN(Cc1ccccc1)c1ccccc1)N1CCCC1 (centres undefined) [Bepridil hydrochloride],0.771
4,CCN(CC)CCOC(=O)C(Cc1cccc2ccccc12)CC1CCCO1 (centres undefined) [Nafronyl oxalate],1.28
5,CCCCC1C(=O)N(c2ccccc2)N(c2ccc(O)cc2)C1=O (centres undefined) [Oxyphenbutazone],1.08
6,CC1(C)O[C@@H]2C[C@H]3[C@@H]4C[C@H](F)C5=CC(=O)CC[C@]5(C)[C@H]4[C@@H](O)C[C@]3(C)[C@]2(C(=O)CO)O1 [Flurandrenolide],1.03
7,Nc1nc(NC2CC2)c2ncn([C@H]3C=C[C@@H](CO)C3)c2n1 [Abacavir sulfate],0.979
8,Cc1c(OCC(F)(F)F)ccnc1C[S+]([O-])c1nc2ccccc2[nH]1 (centres undefined) [Lansoprazole],0.873
9,Cc1ccc(/C(=C\CN2CCCC2)c2ccccn2)cc1 [Triprolidine hydrochloride],0.961
10,C[C@H]1[C@H](NC(=O)/C(=N\OC(C)(C)C(=O)O)c2csc(N)n2)C(=O)N1S(=O)(=O)O [Aztreonam],0.0582 (active)
11,O=C(NCCN1CCOCC1)c1ccc(Cl)cc1 [Moclobemide],0.971
12,CC(COc1ccccc1)NC(C)C(O)c1ccc(O)cc1 (centres undefined) [Isoxsuprine hydrochloride],0.939
13,COc1ccc(-c2cc(=S)ss2)cc1 [Anethole-trithione],1.05
14,O=C(O)COC(=O)Cc1ccccc1Nc1c(Cl)cccc1Cl [Aceclofenac],1.01
15,CNNCc1ccc(C(=O)NC(C)C)cc1 [Procarbazine hydrochloride],0.995
16,CCc1cccc2c3c([nH]c12)C(CC)(CC(=O)O)OCC3 (centres undefined) [Etodolac],1.02
17,C=CCc1ccccc1OCC(O)CNC(C)C (centres undefined) [Alprenolol hydrochloride],1.06
18,Cc1cc(=O)n(-c2ccccc2)n1C [Antipyrine],0.988
19,CCCOc1ccc(C(=O)OCCN(CC)CC)cc1N [Proparacaine hydrochloride],1.01
20,COc1cnc(NS(=O)(=O)c2ccc(N)cc2)nc1 [Sulfameter],0.98

row,SMILES,growth AUC normalised to DMSO control
1,O=c1[nH]c(=O)n([C@H]2C[C@H](O)[C@@H](CO)O2)cc1I [Idoxuridine],0.942
2,Cc1ccc(NC(=O)c2ccc(CN3CCN(C)CC3)cc2)cc1Nc1nccc(-c2cccnc2)n1 [Imatinib],1.09
3,O=C(N[C@H](CO)[C@H](O)c1ccc([N+](=O)[O-])cc1)C(Cl)Cl [Chloramphenicol],0.0445 (active)
4,Nc1c2c(nc3ccccc13)CCCC2 [Tacrine hydrochloride],1.01
5,C[C@]12CC[C@@H]3c4ccc(O)cc4CC[C@H]3[C@@H]1CC[C@@H]2O [Estradiol-17 beta],1
6,CS(=O)(=O)OCCCCOS(C)(=O)=O [Busulfan],1
7,CC(C)NCC(O)COc1cccc2[nH]ccc12 (centres undefined) [Pindolol],1.05
8,O=S(=O)(O)c1cc(O)ccc1O [Ethamsylate diethylammonium salt],0.98
9,CC(C)NC[C@@H](O)COc1cccc2ccccc12 [(R) Propranolol hydrochloride],0.99
10,CC(C)NCC(O)c1ccc2ccccc2c1 (centres undefined) [Pronethalol hydrochloride],1
11,CC1CNc2c(cccc2S(=O)(=O)N[C@@H](CCCNC(=N)N)C(=O)N2CC[C@@H](C)C[C@@H]2C(=O)O)C1 (some centres undefined) [Argatroban],1.04
12,C[C@@H]1[C@H](O)[C@@H](C)/C=C/C=C/C=C/C=C/C=C/C=C/C=C/[C@H](O[C@@H]2O[C@H](C)[C@@H](O)[C@H](N)[C@@H]2O)C[C@@H]2O[C@](O)(C[C@@H](O)C[C@@H](O)[C@H](O)CC[C@@H](O)C[C@@H](O)CC(=O)O[C@H]1C)C[C@H](O)[C@H]2C(=O)O [Amphotericin B],1.09
13,C[C@@H]1C[C@H]2[C@@H]3C[C@H](F)C4=CC(=O)C=C[C@]4(C)[C@@]3(F)[C@@H](O)C[C@]2(C)[C@@]1(O)C(=O)CO [Flumethasone],1
14,CCCCOC(=O)c1ccc(N)cc1 [Butamben],1
15,O=C(O)c1cc(-c2ccc(F)cc2F)ccc1O [Diflunisal],0.916
16,O=C(O)Cc1ccc(-c2ccccc2)cc1 [Felbinac],0.948
17,Cc1nnc(SCC2=C(C(=O)O)N3C(=O)[C@@H](NC(=O)Cn4cnnn4)[C@H]3SC2)s1 [Cefazolin sodium salt],0.0609 (active)
18,Nc1nc2c(ncn2COC(CO)CO)c(=O)[nH]1 [Ganciclovir],0.989
19,O=C(NCC(O)CO)c1c(I)c(C(=O)NCC(O)CO)c(I)c(N(CCO)C(=O)CO)c1I (centres undefined) [Ioversol],1.06
